Drawing on ChEMBL document CHEMBL1961873, “Compounds: GSK PKIS; Assays: Nanosyn kinase panel” (2012), this text covers inhibition for three molecules.

Broadly, the inhibition is the relative decrease from the control value, in per cent.

Assay [1] deals with 5'-AMP-activated protein kinase catalytic subunit alpha-2 (Homo sapiens) (UniProt P54646). To be noted: at 1 µM.
Assay [2] has as its target T1, NUAK family SNF1-like kinase 1 (Homo sapiens) (UniProt O60285).
T1 sequence (whole entry): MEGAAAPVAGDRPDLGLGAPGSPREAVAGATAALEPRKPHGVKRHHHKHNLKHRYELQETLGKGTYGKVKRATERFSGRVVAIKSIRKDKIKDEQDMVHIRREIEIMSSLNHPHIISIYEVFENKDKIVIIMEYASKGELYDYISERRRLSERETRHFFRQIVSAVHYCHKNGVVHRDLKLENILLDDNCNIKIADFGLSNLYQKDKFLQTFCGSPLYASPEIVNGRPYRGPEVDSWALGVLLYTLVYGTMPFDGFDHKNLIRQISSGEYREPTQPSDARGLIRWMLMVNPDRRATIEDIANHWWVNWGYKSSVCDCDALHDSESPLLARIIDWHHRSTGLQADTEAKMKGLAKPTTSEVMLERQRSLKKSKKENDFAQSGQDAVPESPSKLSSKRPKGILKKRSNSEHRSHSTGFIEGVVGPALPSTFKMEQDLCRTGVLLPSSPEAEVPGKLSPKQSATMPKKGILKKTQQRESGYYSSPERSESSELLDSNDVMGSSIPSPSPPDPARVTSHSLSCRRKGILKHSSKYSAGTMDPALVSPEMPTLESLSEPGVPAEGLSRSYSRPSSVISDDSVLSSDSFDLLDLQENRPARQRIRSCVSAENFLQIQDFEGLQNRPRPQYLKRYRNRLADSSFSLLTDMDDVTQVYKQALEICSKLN
To be noted: at 0.1 µM.

In assay [3] the target is T1, NUAK family SNF1-like kinase 1 (Homo sapiens). The following applies: at 1 µM.
In assay [4] the target is T2, Serine/threonine-protein kinase BRSK1 (Homo sapiens) (UniProt Q8TDC3).
T2 sequence (whole entry): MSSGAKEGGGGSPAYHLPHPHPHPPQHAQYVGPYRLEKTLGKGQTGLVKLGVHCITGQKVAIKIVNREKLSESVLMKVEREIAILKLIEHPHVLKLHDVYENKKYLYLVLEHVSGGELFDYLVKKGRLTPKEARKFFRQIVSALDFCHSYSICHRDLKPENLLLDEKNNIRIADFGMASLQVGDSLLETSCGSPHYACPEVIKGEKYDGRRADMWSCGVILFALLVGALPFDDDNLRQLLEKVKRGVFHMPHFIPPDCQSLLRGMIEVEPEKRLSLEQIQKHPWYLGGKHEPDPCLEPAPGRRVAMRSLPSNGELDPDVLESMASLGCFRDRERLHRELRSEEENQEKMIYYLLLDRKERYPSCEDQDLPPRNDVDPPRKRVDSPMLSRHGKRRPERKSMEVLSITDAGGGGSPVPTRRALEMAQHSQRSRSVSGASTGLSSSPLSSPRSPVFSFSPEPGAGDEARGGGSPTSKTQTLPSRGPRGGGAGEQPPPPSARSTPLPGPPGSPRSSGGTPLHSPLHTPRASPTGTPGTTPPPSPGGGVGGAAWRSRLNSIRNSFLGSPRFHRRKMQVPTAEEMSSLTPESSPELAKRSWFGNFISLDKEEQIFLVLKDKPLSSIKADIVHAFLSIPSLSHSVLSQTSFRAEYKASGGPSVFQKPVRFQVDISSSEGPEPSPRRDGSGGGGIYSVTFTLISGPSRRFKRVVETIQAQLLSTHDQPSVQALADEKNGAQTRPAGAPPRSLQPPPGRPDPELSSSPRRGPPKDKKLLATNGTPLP
The following applies: at 0.1 µM.

Assay [5] concerns the target T2, Serine/threonine-protein kinase BRSK1 (Homo sapiens). To be noted: at 1 µM.
Assay [6] has as its target T3, Serine/threonine-protein kinase BRSK2 (Homo sapiens) (UniProt Q8IWQ3).
T3 sequence (whole entry): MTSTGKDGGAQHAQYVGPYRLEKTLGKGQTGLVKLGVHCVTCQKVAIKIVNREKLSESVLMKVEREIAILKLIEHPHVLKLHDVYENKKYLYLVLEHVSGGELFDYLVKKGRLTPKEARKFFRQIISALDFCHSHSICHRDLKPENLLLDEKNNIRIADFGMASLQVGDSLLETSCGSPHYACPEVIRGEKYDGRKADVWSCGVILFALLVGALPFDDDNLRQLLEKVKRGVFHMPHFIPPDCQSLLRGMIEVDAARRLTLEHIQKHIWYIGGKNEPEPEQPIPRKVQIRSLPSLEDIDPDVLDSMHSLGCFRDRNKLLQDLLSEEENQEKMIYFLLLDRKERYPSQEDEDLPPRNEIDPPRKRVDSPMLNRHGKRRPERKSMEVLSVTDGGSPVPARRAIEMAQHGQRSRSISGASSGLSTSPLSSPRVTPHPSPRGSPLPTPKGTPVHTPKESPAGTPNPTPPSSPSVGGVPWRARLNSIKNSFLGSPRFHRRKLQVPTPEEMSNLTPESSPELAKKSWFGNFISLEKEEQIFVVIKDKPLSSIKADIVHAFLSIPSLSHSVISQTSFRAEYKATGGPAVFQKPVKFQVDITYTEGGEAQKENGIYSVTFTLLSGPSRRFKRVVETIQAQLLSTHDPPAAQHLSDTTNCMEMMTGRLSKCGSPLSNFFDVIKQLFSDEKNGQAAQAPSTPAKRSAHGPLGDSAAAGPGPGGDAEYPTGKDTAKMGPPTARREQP
The following applies: at 0.1 µM.

Assay [7] concerns the target T3, Serine/threonine-protein kinase BRSK2 (Homo sapiens). To be noted: at 1 µM.
The target of assay [8] is Calcium/calmodulin-dependent protein kinase type 1D (Homo sapiens) (UniProt Q8IU85). To be noted: at 0.1 µM.
Sequence of Calcium/calmodulin-dependent protein kinase type 1D (Homo sapiens) (Q8IU85 whole entry, looked up): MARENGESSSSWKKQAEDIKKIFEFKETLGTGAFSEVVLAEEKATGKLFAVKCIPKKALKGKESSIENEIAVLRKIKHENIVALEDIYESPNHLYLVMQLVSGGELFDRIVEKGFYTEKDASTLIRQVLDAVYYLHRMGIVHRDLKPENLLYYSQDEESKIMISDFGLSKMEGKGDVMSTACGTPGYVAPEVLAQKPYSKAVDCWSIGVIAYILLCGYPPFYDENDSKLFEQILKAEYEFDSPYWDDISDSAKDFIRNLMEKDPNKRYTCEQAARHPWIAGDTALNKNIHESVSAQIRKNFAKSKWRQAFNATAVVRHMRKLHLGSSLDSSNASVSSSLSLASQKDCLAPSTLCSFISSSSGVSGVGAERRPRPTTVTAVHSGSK
The target is the same in assay [9]. To be noted: at 1 µM.
Assay [10] deals with Calcium/calmodulin-dependent protein kinase type II subunit alpha (Homo sapiens) (UniProt Q9UQM7). The following applies: at 0.1 µM.
Sequence of Calcium/calmodulin-dependent protein kinase type II subunit alpha (Homo sapiens) (Q9UQM7 whole entry): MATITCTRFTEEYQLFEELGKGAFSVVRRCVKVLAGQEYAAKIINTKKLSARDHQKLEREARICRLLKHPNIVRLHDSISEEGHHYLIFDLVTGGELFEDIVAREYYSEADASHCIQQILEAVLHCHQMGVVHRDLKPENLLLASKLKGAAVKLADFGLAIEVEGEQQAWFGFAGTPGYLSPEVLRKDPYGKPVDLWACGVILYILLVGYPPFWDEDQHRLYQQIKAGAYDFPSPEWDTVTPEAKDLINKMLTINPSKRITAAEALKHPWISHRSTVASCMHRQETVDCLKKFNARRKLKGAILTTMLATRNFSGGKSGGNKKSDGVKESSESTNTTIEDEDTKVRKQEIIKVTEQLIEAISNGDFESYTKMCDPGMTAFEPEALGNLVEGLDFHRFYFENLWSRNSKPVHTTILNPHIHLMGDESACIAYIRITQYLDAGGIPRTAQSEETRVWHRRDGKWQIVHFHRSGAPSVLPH
For assay [11] the target is unchanged. To be noted: at 1 µM.
Assay [12] addresses Calcium/calmodulin-dependent protein kinase type II subunit delta (Homo sapiens) (UniProt Q13557). To be noted: at 0.1 µM.
Assay [13] has the same target. To be noted: at 1 µM.
Assay [14] concerns the target T4, Calcium/calmodulin-dependent protein kinase type IV (Homo sapiens) (UniProt Q16566).
T4 sequence (whole entry): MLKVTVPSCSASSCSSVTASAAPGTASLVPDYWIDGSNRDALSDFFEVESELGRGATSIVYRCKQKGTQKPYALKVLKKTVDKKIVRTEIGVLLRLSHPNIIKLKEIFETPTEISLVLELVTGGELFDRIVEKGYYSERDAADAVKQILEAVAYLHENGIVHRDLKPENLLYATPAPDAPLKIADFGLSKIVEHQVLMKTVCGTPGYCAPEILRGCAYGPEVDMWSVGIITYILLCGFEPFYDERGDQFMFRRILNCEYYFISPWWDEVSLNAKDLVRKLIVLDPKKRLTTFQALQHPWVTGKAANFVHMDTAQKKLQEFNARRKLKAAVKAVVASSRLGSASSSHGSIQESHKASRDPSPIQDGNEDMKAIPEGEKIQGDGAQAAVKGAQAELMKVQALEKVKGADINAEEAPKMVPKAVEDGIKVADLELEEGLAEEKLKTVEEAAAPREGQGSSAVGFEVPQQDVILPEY
To be noted: at 0.1 µM.

Assay [15] addresses T4, Calcium/calmodulin-dependent protein kinase type IV (Homo sapiens). To be noted: at 1 µM.
The target in assay [16] is T5, Serine/threonine-protein kinase Chk1 (Homo sapiens) (UniProt O14757).
T5 sequence (whole entry): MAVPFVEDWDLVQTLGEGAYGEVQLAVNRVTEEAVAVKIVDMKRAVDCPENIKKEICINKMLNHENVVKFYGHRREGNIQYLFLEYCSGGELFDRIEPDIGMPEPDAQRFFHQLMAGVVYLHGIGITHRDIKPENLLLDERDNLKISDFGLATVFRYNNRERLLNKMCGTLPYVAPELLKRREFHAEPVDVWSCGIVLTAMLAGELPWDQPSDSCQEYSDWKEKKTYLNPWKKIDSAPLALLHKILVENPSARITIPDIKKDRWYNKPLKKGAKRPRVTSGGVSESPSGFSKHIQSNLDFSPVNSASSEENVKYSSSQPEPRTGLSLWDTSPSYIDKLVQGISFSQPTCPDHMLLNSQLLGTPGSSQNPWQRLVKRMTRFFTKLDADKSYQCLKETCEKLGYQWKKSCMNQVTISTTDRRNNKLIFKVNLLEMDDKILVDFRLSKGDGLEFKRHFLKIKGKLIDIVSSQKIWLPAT
To be noted: at 0.1 µM.

The target of assay [17] is T5, Serine/threonine-protein kinase Chk1 (Homo sapiens). The following applies: at 1 µM.
The target in assay [18] is Serine/threonine-protein kinase Chk2 (Homo sapiens) (UniProt O96017). To be noted: at 0.1 µM.
Sequence of Serine/threonine-protein kinase Chk2 (Homo sapiens) (O96017 whole entry): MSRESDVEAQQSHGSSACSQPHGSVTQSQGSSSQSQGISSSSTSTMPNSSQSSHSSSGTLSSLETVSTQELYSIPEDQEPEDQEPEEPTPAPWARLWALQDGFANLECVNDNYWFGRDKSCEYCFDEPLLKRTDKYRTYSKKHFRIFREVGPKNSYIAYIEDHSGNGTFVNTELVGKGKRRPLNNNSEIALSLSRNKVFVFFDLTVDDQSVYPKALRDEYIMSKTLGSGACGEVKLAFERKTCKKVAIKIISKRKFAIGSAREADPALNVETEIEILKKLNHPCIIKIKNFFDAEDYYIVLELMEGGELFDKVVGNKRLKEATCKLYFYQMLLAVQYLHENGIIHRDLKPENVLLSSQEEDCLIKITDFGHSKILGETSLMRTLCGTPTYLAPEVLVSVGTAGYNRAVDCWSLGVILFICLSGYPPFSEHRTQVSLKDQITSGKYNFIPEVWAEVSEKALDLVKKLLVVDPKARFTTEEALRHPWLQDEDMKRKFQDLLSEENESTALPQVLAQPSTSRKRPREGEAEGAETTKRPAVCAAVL
Assay [19] shares this target. To be noted: at 1 µM.
Assay [20] addresses Death-associated protein kinase 1 (Homo sapiens) (UniProt P53355). To be noted: at 0.1 µM.

Sequence of Death-associated protein kinase 1 (Homo sapiens) (P53355 whole entry, looked up): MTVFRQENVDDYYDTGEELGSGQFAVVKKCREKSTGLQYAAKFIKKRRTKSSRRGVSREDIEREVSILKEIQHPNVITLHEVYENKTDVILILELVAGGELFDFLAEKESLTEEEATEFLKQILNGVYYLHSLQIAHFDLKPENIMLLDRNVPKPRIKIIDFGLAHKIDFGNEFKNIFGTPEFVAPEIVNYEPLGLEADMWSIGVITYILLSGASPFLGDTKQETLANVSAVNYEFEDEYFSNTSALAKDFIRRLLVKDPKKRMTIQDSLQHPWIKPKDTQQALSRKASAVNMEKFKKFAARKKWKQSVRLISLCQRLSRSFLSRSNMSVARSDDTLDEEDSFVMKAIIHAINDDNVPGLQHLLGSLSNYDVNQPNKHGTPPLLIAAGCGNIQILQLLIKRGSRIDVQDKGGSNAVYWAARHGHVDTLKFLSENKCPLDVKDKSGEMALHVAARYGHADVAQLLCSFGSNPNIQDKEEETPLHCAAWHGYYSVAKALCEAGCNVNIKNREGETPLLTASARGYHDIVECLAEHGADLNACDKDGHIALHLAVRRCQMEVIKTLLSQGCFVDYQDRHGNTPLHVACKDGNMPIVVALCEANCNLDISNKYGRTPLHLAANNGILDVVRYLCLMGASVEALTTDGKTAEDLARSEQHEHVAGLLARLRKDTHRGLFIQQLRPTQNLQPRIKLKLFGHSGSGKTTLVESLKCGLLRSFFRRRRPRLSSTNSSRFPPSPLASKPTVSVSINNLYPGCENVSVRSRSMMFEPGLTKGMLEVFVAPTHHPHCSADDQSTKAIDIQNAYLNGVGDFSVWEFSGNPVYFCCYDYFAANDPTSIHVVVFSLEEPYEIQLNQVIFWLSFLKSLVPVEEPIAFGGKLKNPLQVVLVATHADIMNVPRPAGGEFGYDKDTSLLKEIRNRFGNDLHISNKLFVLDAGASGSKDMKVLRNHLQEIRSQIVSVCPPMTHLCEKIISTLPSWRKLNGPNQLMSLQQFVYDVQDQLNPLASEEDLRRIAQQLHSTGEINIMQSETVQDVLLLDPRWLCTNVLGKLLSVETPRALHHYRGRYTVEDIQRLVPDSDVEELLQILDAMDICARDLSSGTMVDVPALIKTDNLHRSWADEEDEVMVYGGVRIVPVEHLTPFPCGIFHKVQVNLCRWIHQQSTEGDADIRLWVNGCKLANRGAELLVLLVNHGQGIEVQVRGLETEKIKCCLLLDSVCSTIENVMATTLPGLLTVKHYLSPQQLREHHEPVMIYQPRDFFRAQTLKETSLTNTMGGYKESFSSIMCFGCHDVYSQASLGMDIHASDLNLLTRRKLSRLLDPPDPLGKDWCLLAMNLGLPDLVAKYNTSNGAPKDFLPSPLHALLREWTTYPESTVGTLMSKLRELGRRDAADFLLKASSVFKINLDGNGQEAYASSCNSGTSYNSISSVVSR
Sequence of Calcium/calmodulin-dependent protein kinase type II subunit delta (Homo sapiens) (Q13557 whole entry): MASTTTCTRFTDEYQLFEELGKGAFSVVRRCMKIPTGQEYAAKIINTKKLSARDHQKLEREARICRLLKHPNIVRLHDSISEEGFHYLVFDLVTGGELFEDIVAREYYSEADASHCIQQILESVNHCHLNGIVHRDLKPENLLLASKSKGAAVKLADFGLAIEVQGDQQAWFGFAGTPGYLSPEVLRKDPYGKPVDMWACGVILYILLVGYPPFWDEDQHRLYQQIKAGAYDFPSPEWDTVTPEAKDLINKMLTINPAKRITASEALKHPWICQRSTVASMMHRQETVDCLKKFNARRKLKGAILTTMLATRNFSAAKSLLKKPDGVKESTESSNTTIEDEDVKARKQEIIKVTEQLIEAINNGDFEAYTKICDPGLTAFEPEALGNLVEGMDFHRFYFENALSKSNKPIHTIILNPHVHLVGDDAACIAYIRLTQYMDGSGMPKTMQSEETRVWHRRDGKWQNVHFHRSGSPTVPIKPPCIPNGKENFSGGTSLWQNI
Sequence of 5'-AMP-activated protein kinase catalytic subunit alpha-2 (Homo sapiens) (P54646 whole entry, looked up): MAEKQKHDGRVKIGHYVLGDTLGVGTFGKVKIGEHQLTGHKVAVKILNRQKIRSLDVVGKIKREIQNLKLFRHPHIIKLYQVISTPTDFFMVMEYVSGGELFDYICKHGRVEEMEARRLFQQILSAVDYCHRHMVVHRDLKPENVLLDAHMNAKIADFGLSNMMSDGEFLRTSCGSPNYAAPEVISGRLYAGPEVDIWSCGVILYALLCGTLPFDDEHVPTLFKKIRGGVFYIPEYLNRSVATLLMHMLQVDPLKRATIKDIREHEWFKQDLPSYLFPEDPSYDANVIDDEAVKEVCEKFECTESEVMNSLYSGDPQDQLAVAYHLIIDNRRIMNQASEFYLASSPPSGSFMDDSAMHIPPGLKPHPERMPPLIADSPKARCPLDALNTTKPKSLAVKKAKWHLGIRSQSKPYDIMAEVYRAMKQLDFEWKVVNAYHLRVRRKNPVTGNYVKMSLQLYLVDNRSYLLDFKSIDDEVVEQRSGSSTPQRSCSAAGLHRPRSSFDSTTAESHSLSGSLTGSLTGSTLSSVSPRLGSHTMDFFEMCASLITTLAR

As to `c1ccc(Oc2ccc(Nc3ncc(-c4ccccc4)o3)cc2)cc1`, the inhibition was 2.49% in assay [1]; -0.75% in assay [2]; 5.38% in [3]; -0.66% in [4]; 0.76% in [5]; 0% in assay [6]. Also, the inhibition in assay [7] is 1.39%; in [8] it was 0.01%; in assay [9] it was 0.14%; in [10], -0.24%; in assay [11], 0.18%; in [12], 0.76%. Also, the inhibition in assay [13] was 0.58%; in assay [14], 0.49%; in assay [15], 1.32%; in assay [16] it was 0.67%; in assay [17], 1.6%; in [18] it was 0.58%. Besides, the inhibition in assay [19] was 1.05%; in [20], 0.04%.

Take `CN1CCN(CCCNc2nc3ccc(Oc4ccc(NC(=O)Nc5cc(C(F)(F)F)ccc5F)cc4)cc3[nH]2)CC1`: the inhibition turned out to be 3.1% in assay [1]; 0.88% in [2]; 4.39% in [3]; 2.48% in [4]; 2.58% in assay [5]; 1.15% in assay [6]. The inhibition in [7] worked out at 0.19%; in assay [8], 2.28%; in [9], 4.38%; in assay [10] it was 3.27%; in [11], 7.84%; in [12] it was 3.68%. Besides, the inhibition in [13] was 6.84%; in assay [14] it was 1.94%; in assay [15], 4.86%; in [16], -0.5%; in [17], 0.8%; in assay [18] it was 1.31%. Besides, the inhibition in assay [19] is 0.77%; in [20], -0.32%.

Turning to `NC(=O)c1ccc(Oc2nccc(-c3c(-c4ccc(F)cc4)ncn3C3CCNCC3)n2)cc1`, the inhibition was 3.28% in [1]; 1.39% in assay [2]; 2.27% in assay [3]; 2.39% in assay [4]; -0.49% in [5]; 1.13% in assay [6]. Besides, the inhibition in [7] came to 1.56%; in assay [8] it was 0.06%; in assay [9], 2.62%; in [10], 3.03%; in [11] it was 4.37%; in assay [12] it was 4.24%. In addition, the inhibition in assay [13] was 6.79%; in assay [14], 0.24%; in assay [15], 2.66%; in assay [16], -2.66%; in [17], 1.07%; in assay [18], -1.09%. For the same molecule, the inhibition is 0.46% in assay [19] and -2.59% in assay [20].
